Source: PubChem
Pf Dd2 inh: blocks in vitro growth of P. falciparum Dd2. P. falciparum Dd2 growth, SYBR Green, 72 h. Potency, µM (titrated, usually from 28.9 µM), usual class: inhibitors. hit rate 4.3% among 120,000; active = well fitted inhibition curve with a large enough effect; note: nearly all actives have a fitted effect of over 65% in size
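Infected erythrocytes (Dd2, 0.3% parasitemia, 2.5% hematocrit final) are added to compound in RPMI-1640/Albumax II medium, grown 72 h at 37C in low oxygen, then lysed with saponin/Triton-X containing SYBR Green and read by fluorescence.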
Large screens that a line does not name were inactive. Many of the other results were omitted from the sample, so hits are more common in it than they were.

Cc1ccc(-c2n[nH]c3c2C(c2cccs2)N(c2ccc(Cl)cc2)C3=O)cc1 (centres undefined)	Pf Dd2 inh 11.2µM
O=C(CN1CC2CC(C1)[C@H]1CCCC(=O)N1C2)NCc1ccc(F)cc1 (some centres undefined)	none
Cc1ccc(-c2n[nH]c3c2C(c2ccccc2Cl)N(c2ccc(C(=O)O)cc2)C3=O)cc1 (centres undefined)	none
COc1ccc(CN2C(=O)COC[C@H]2C(=O)N2CCc3ccccc3C2)c(OC)c1	none
O=C(Nc1cccc(F)c1)C1CCN(S(=O)(=O)c2ccc3[nH]c4c(c3c2)CCCCC4)CC1	Pf Dd2 inh 11µM
O=C(CC1CCOC2(CCN(C(=O)c3ccccc3)CC2)C1)NC1CC1 (centres undefined)	none
COc1ccc(Cl)cc1NC(=O)CCC1CCCN(Cc2ccc(C)s2)C1 (centres undefined)	Pf Dd2 inh 12.6µM
C[S+](=O)([O-])N1CC2(CCCCN2Cc2ccccn2)Cc2ccccc21 (centres undefined)	Pf Dd2 inh 8.9µM
COc1ccc(CN(C(=O)Nc2cccc(OC)c2)C2CCN(C(C)=O)CC2)cc1	none
CCC(=O)N1CCc2c(C(=O)NCc3ccncc3)cccc21	none
CCN(CC)C(=O)CCC1CCN(C(=O)c2ccccc2F)CC1	none
CC(=O)Nc1cccc(-c2cnc3n[nH]c(-c4ccc5c(c4)OCO5)c3n2)c1	Pf Dd2 inh 2.51µM
Cc1cc(=O)n(CC(=O)Nc2cc(F)ccc2F)c(-c2ccccc2)n1	none
Cc1ccc(C(=O)N2CCCC2c2nncn2Cc2ccncc2)c(=O)[nH]1 (centres undefined)	none
COc1ccc(CN2CCC3(C2)C(=NC2CCCCC2)NC(=O)N3c2cccc(OC)c2)cc1 (centres undefined)	Pf Dd2 inh 2.82µM
O=C(Cc1cnc[nH]c1=O)N1CCC2(CC1)[C@H](O)C[C@@H]2OCCO	none
c1cncc(CN2CCC(Oc3nccnc3N3CCc4ccccc43)C2)c1 (centres undefined)	Pf Dd2 inh 3.5µM
CCOCC(=O)N1CCCn2ccnc2C1C(C)C (centres undefined)	none
CC(=O)Nc1ccc(CN2CCC3(CC2)CC(=O)c2ccccc2O3)cc1	none
O=C(NCc1ccoc1)c1ccc2nc(-c3ccc(F)cc3)cn2c1	none
COc1ccc(CC(=O)Nc2nc3c(s2)CC(C(C)(C)C)CC3)cc1 (centres undefined)	none
O=C1NCCCCCN(C(=O)Cc2cccc(F)c2)[C@H]2CCC[C@@H]12	none
CCc1ncc(C(=O)N2CCN(Cc3ccccc3C#N)CC2)cn1	none
CC(=O)c1cc(C(=O)N2CCC3(CC2)Nc2ccccc2NC3=O)[nH]n1	none
COCCN1C(=O)c2ccccc2C(C(=O)Nc2cc(OC)cc(OC)c2)C12CCCC2 (centres undefined)	Pf Dd2 inh 11µM
COc1ccccc1-c1ccc(NC(C)c2cn(C)nc2C)nn1 (centres undefined)	none
CCOC(=O)c1cccc(Nc2c3c(nc4ccccc24)CCC3)c1	Pf Dd2 inh 10µM
CCc1ccc(N2C(=O)CSC23C(=O)N(Cc2cccc(F)c2)c2ccccc23)cc1 (centres undefined)	none
CC(C)(Oc1nn(CC2CC2)c2ccc(CN3CCCC3)cc12)C(=O)NCC(F)(F)F	Pf Dd2 inh 13µM
CCC(C)Cn1c(COc2ccc(OC)cc2)nc2ccccc21 (centres undefined)	none
O=C(NCc1ccc(F)cc1)c1cc(-c2cnccc2Cl)c2cccn2n1	Pf Dd2 inh 8.9µM
O=C(c1ncccc1F)N1CCCn2ccnc2C1c1ccccc1 (centres undefined)	none
Cc1c(C(=O)N(Cc2cccc(Cl)c2)Cc2ccco2)oc2ccccc12	none
COCCN1C(=O)c2ccccc2C(C(=O)NCCc2c[nH]c3ccccc23)C12CCCC2 (centres undefined)	none
CN(C(=O)CSc1nc2ccc(NC(=O)c3ccccc3F)cc2s1)c1ccccc1	none
CCCc1nnc([C@H]2CCN(Cc3ccc(NC(C)=O)cc3)C2)o1	none
COc1cc2c(cc1CN1CCCC(CO)(CC=C(C)C)C1)OCCO2 (centres undefined)	Pf Dd2 inh 7.9µM
NC(=O)CN1C(=O)C2(SCC(=O)N2c2cccc(F)c2)c2ccccc21 (centres undefined)	none
CC(=O)N1CC2(CCCN2Cc2ccccn2)Cc2ccccc21 (centres undefined)	none
O=C(NCc1nnc2ccc(-c3ccc(Cl)cc3)nn12)c1ccc(Cl)s1	none
O=C(CN1CCCc2nc(C3CC3)ncc2C1=O)NCCCN1CCOCC1	none
O=C1[C@@H]2C[C@@H](O)CN2C2(CN(Cc3cccnc3)C2)C(=O)N1Cc1cccc(Cl)c1	none
CCCN1CCC2(CC1)Cc1ccccc1CN(C(=O)C(C)C)C2	none
O=c1c(N2CCc3ccccc3C2)csc2ccccc12	none
CNC(=O)c1cnn2c1CN([S+](=O)([O-])c1cccc(C(F)(F)F)c1)CC2	none
O=C(c1ccc2ccccc2n1)N1C[C@@H](CO)[C@H](c2ccccn2)C1	none
CCOc1ccc(CN2C[C@@H](COC)[C@H](C(=O)N(C)C)C2)cc1	none
O=C(Cc1ccccn1)N1CCCC(c2nn(-c3ccc(F)cc3)c(=O)[nH]2)C1 (centres undefined)	none
c1cc(-c2cc(-c3ccncc3)c3cncn3c2)cc(N2CCOCC2)c1	none
CN(C)C(=O)c1nc(-c2ccc(S(C)(=O)=O)cc2)c2cnccn12	none
COc1cc(CNCCOc2cccnc2)ccc1OCC(O)CN1CCSCC1 (centres undefined)	none
CC1CCCN(CCCNC(=O)c2cc3c(Cl)nc4ccccc4c3s2)C1 (centres undefined)	Pf Dd2 inh 4.5µM
O=C(NC[C@H]1O[C@@H]2C[C@@H](CC(=O)N3CCC(F)(F)C3)O[C@@H]2[C@@H]1O)NC1CCC1	none
CCNC(=O)N1CCCN(C(=O)C2CC2)C(c2ccccc2)CC(=O)NCC1 (centres undefined)	none
CC(=O)Nc1cccc(-c2cnc3n[nH]c(-c4ccc(F)cc4C)c3n2)c1	none
Cc1nc(CN2CCOc3cc([S+](=O)([O-])N(C)C)ccc3C2)cs1	none
Nc1cnc(-c2cccnc2)nc1	none
Cc1ccccc1CN1Cc2nc(-c3cnn(C)c3)ccc2OCC1=O	none
CCN(C(=O)CSc1nnc(-c2ccc(Cl)cc2)o1)c1ccccc1	none
C#CCNC(=O)[C@@H]1Cc2cn(Cc3ccncc3)c3cccc(c23)[C@H](CC(C)C)N1	Pf Dd2 inh 10µM
CC(C)c1ccc(CNC(=O)c2ccc(CN3C(=O)NC4(CCOCC4)C3=O)cc2)cc1	none
O=C(Cc1cccc(F)c1)N1CCC(c2n[nH]c(=O)n2Cc2ccc(F)cc2)CC1	none
Cc1ccsc1C(=O)N1CCCC(c2noc(COc3ccccc3)n2)C1 (centres undefined)	none
CN1C[C@@H](N)C[C@H]1C(=O)N1CCC2(CC1)Nc1ccccc1NC2=O	none
Cn1nc2n(c1=O)CCNCC2	none
CCOC(=O)c1cnc2ccc(OCC)cc2c1Nc1cc(Cl)c(OC)cc1OC	none
CCN(CC)CCSc1nnc2c3cc(F)ccc3n(CC)c2n1	none
CCC(C)NC(=O)CN1CN(c2ccccc2)C2(CCN(C(=O)c3cccc(OC)c3)CC2)C1=O (centres undefined)	none
O=C1NCc2ccccc2CC12CCCN2C/C=C/c1ccccc1 (centres undefined)	none
